Screens deposited in PubChem by The Scripps Research Institute Molecular Screening Center.
DAX1 inh-1 – DAX1 (NR0B1) inhibitors, primary screen, cell-based, HEK293, Gal4-DAX1, luciferase luminescence | 340,000 compounds, 0.99% hits | Nuclear receptor subfamily 0 group B member 1 (Homo sapiens), P51843 | inhibition, % at 6.75 µM | HEK293 Gal4-DAX1 luciferase reporter | AID 504766, 2011;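 active = inhibition above the mean over all tested compounds plus 3 SD, cut at about 4.2% in these data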;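 note: 0% = DAX1-transfected cells with DMSO and 100% = empty-vector control cells with DMSO; inhibition shows as a rise in luminescence from relieved DAX1 repression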
Target sequence (P51843 207-470 limits assumed): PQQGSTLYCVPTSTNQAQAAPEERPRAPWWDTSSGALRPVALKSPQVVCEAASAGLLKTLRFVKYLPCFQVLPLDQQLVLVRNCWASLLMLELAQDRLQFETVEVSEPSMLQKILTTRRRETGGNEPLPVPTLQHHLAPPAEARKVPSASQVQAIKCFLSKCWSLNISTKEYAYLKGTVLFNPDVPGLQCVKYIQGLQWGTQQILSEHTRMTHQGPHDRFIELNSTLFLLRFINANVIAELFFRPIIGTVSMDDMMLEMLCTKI
hcDAF-12 act – H. contortus DAF-12 nuclear receptor activators, primary screen, cell-based, luminescence, HEK293, lit1-tk-luc reporter; 370,000 compounds, 1.4% hits; HEK293 hcDAF-12 lit1-tk-luc reporter; 0% DMSO, 100% Δ7-dafachronic acid; AID 652067, 2013; activation, % at 6.8 µM;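 active = activation above the mean of all tested compounds plus 3 SD, cut at about 5.5% in these data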;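 note: 100% = response to 3 µM Δ7-dafachronic acid high control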
hgDAF12 agonist – H. glycines DAF-12 receptor agonists, primary screen, cell-based, luminescence, HEK293, GAL4 fusion, UAS-luciferase; 370,000 compounds, 1.8% hits; HEK293 GAL4-hgDAF12 UAS-luciferase reporter, agonist luminescence; normalized to butyrate control; AID 687014, 2013; activation, % at 6.8 µM; Nuclear hormone receptor DAF-12 (Heterodera glycines), GAL4 fusion;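 active = activation above a cutoff set at the mean of all screened compounds plus 3 SD, cut at about 10% in these data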;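 note: 0% = DMSO wells and 100% = sodium butyrate wells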
AHR act – AHR activators, primary screen, cell-based, luminescence, luciferase reporter, human | Aryl hydrocarbon receptor (Homo sapiens), P35869 | AHR-responsive luciferase reporter cells | activation, % at 5 µM | 320,000 compounds, 2.5% hits | AID 2796, 2010; in the data active = activation above about 47%;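 note: 0% = vehicle wells and 100% = reference agonist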
ssDAF-12 act – S. stercoralis DAF-12 nuclear receptor activators, primary screen, cell-based, luminescence, HEK293, GRIP1 co-expression, lit1-tk-luc. activation, % at 6.8 µM. 370,000 compounds, 1% hits. Nuclear hormone receptor DAF-12 (Strongyloides stercoralis). HEK293 ssDAF-12/GRIP1 lit1-tk-luc reporter; % of 3 µM dafachronic acid response;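 active = activation above the mean over all tested compounds plus 3 SD, cut at about 0.9% in these data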;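 note: 0% = DMSO-only wells and 100% = 3 µM delta7-dafachronic acid wells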
DAX1 inh-2 – DAX1 (NR0B1) inhibitors on StAR promoter, primary screen, cell-based, luminescence, SF-1 (NR5A1), full-length DAX-1 | HEK293T StAR-luciferase reporter, SF-1/DAX-1 repression relief | inhibition, % at 6.8 µM | 370,000 compounds, 1.1% hits | AID 652010, 2013;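 active = inhibition above the mean over all tested compounds plus 3 SD, cut at about 3.6% in these data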;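 note: 0% = DAX-1 cells with DMSO and 100% = cells lacking DAX-1 with DMSO; higher inhibition means more luminescence from relief of DAX-1 repression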
* hit, by the source's call; x = not tested or not shown. In the library only some 5.7% were active in any assay of this set; here they are far more common.

SMILES	DAX1 inh-1	hcDAF-12 act	hgDAF12 agonist	AHR act	ssDAF-12 act	DAX1 inh-2
O=C(CN1CCN(C(=O)c2ccc(-c3nc4ccccc4s3)o2)CC1)Nc1cccc(F)c1	0	0	-1	x	-2	0
COc1ccc(CC(=O)Nc2cc(C)on2)cc1	0	-1	4	2	-1	0
CCSc1nnc(-c2ccc(S(=O)(=O)N3CCOCC3)cc2)n1C	0	2	-1	-2	-1	0
CCN(CC)S(=O)(=O)c1cc(NC(=O)c2cccc(N3C(=O)CCC3=O)c2)ccc1Cl	0	-1	0	2	-1	1
CC(C)c1c(O)nc(SCC(=O)N2CCCCC2)[nH]c1=O	0	-4	0	0	-1	0
CCn1cc(Br)c(C(=O)Nc2ccc(OC)cc2)n1	0	0	1	24	-1	1
C/C(=N\N1C(=O)c2ccccc2NC1c1ccco1)c1ccccc1O (configuration not stated)	6.1*	1	9	0	0	3
CCn1c(Sc2nc(C)nc3scc(-c4cccs4)c23)n[nH]c1=O	-1	-2	-3	3	-1	0
CCc1nc(SCc2cccnc2)c2c(=O)n(C)c(=O)n(C)c2n1	-1	-1	-1	48*	-1	0
Cc1ccc(NC2=CC(=O)C(=O)c3ccccc32)cc1	0	5	6	2	0	-1
O=C(Nc1nc2c(F)cccc2s1)C1CC1	0	1	7	48*	-1	1
Cc1csc(NC(=O)c2cnccn2)n1	-1	0	5	1	-1	1
Cc1n[nH]c(=S)n1/N=C/c1ccc(OCc2ccc(Cl)cc2Cl)cc1	4	2	4	5	0	0
CSc1ccccc1C(=O)N1CCc2ccc(NC(=O)c3ccccn3)cc2C1	1	3	11*	x	-1	3
CCCN=C(C)C1=C(O)c2ccccc2C1=O	5.3*	1	10	-2	-2	1
COc1cc2c(cc1OC)C(c1cccc(OC)c1OC)CC(=O)N2 (configuration not stated)	0	-2	-2	14	-2	-1
Cc1cc(NC(=O)C(C)C)n(-c2nc3ccccc3s2)n1	0	6	3	30	0.9*	1
CSc1nnc(-c2ccccc2)c(-c2ccccc2)n1	0	-2	-2	-2	-2	0
Cc1cc(C(=O)OCC(=O)Nc2cc(Cl)ccc2C)c(C)o1	1	-1	1	0	-1	-2
Nc1nc(-c2ccccc2)c(-c2ccccc2)o1	-2	-1	0	2	-2	0
O=c1[nH]c(/C(Cl)=C/c2c(F)cccc2Cl)nc2cc(Cl)ccc12	0	4	-1	58*	0	0
CCCCN(C(=O)C1=COCCO1)c1c(N)n(CCCC)c(=O)[nH]c1=O	0	0	1	2	-1	1
CCCCOCC(O)Cn1c(C)nc2ccccc21 (configuration not stated)	-2	-1	0	0	-1	-1
CC(=O)Nc1cc2c3c(cccc3c1)-c1ccccc1-2	1	2	11*	x	0	1
CC(=O)Nc1ccc(S(=O)(=O)N2CCN(c3cc(C)nc4ncnn34)CC2)cc1	0	0	-1	2	-2	-1
SMILES	DAX1 inh-1	hcDAF-12 act	hgDAF12 agonist	AHR act	ssDAF-12 act	DAX1 inh-2
CSc1nc2sc3c(c2c(=O)[nH]1)CCC(C)C3 (configuration not stated)	-1	-1	1	69*	-2	1
Cc1occc1C(=O)Nc1cc(C(C)(C)C)on1	2	4	12*	28	0	4.2*
CCCc1cc2c(=O)c(-c3ccc4c(c3)OCCO4)coc2cc1OC(=O)c1ccco1	1	1	2	3	0	0
O=C(O)Cn1cc(C(=S)N2CCOCC2)c2ccccc21	1	-2	-1	0	-1	0
Clc1nc(Nc2ccccc2)nc(Nc2ccccc2)n1	-2	-2	0	11	-1	0
Cc1cc(OCCCCCn2ccnc2)cc(C)c1Cl	1	-2	-1	55*	-2	0
COc1cc(CNCCc2ccc(S(N)(=O)=O)cc2)ccc1OCC(=O)NC(C)(C)C	0	0	1	49*	-2	0
CCn1c(NCc2ccc3c(c2)OCO3)nc2ccccc21	1	1	3	69*	-1	1
Cc1ccccc1NC(=O)Nc1cc(-c2ccccc2)nn1C	6.6*	1	1	7	-1	0
O=C(Cc1ccc(Cl)cc1)Nc1ccc(Cl)cn1	2	1	4	-1	-1	0
CC(C)c1ccc(NC(=O)COC(=O)CC2CCCC2)cc1	0	0	0	1	0	2
Cc1ccc(NC(=S)NC(=O)c2ccccc2)cc1NC(=S)NC(=O)c1ccccc1	1	6.2*	10	x	-1	1
Brc1ccc(/C=N/Nc2nc3ccccc3o2)cc1	4	5.9*	12*	29	1.9*	1
Cc1ccc(C(=O)COC(=O)C2C3C=CC(C3)C2C(=O)OCC(=O)c2ccc(C)c(C)c2)cc1C (configuration not stated)	-1	0	-1	3	-1	0
COc1c2c(nc3occc13)C(CC=C(C)C)(OC)C(OC(C)=O)CC2 (configuration not stated)	0	-1	-3	73*	-2	0
CCCCn1cnc2c(oc3ccccc32)c1=O	1	0	12*	x	0	1
CCNC(=S)NNC(=O)CC(C)C	6.7*	0	-1	2	-2	0
CSc1nc2cc(C)nn2c(-c2ccccc2Cl)c1C#N	-1	0	0	-1	-1	0
Clc1cccc(-c2sc(Nc3ccccc3)n[n+]2-c2ccccc2)c1Cl	0	3	-1	5	0	0
CC(C)c1cc(O)c(-c2ccccc2)c(=O)n1-c1ccc(Cl)cc1	1	-2	-1	-3	-2	0
